Test results as given in PubChem BioAssay AID1347416 (National Center for Advancing Translational Sciences (NCATS), 2020).
Among all 4,100 compounds or so, about 1,600 (39%) were called active. About 25% were inconclusive and are not listed. The call rests on the fitted dose curve; in most records, active means well fitted inhibition curve with a large enough effect; inconclusive means small, poorly fitted or top-dose-only effect; inactive means no such curve, though single readings can be large or run the other way. Some of the results follow.

Test: qHTS Validation assay for Inhibitors of Plasmodium falciparum Dd2 growth in vitro; further: nearly all actives have a fitted effect of over 70% in size
Conditions: P. falciparum Dd2 in RBCs, SYBR Green growth, 72 h; series mostly up to 28.7 µM
Outline: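 P. falciparum Dd2-infected red blood cells (2.5% hematocrit, 0.3% parasitemia) grown 72 h at 37 °C under 5% O2 with compounds in a titration, 29 uM to 0.5 nM final. Growth read as SYBR Green-1 fluorescence after ~16 h lysis; artesunate 300 nM as positive control.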
Potency means the concentration at half of the fitted maximal effect.

Potency, active:
O=C(Nc1cc(Cl)ccc1O)c1cc2nc(-c3ccc4c(c3)OCO4)cc(C(F)(F)F)n2n1 2.66 µM, COc1ccccc1Nc1c2c(nc3ccc(NC(=O)/C=C/c4cccc(OC)c4OC)cc13)CCCC2 5.96 µM, CCC(=O)N/C(N)=N/c1nc(C)c2cc(C)c(C)cc2n1 9.44 µM, COc1cc2ccccc2cc1C(=O)N1CCCC(C(F)(F)F)C1 (centres undefined) 5.31 µM, CC(=O)c1c(N2CCN(C)CC2)[nH]c(-c2ccccc2)nc1=S 5.96 µM, COc1ccc(-c2cc(-c3cccc(OC)c3OC)cn3cncc23)cc1 6.85 µM, CCN(CC)CCOC(=O)c1ccc(NC(=O)c2cc3c(=O)n(CC)c4ccccc4c3s2)cc1 2.66 µM, CCCCNC(=O)c1onc(CSc2nc3ccccc3[nH]2)c1C(=O)NCCCC 5.31 µM, CCC(C)N(CCNC(=O)c1ccc2c(c1)NC(=O)c1ccccc1S2)C1CCCCC1 (centres undefined) 13.3 µM, Fc1ccc(-c2csc3ncnc(Cl)c23)cc1 3.35 µM, CCc1c(C)c(C#N)c2nc3ccccc3n2c1NCC1CCCO1 (centres undefined) 2.99 µM, COc1ccc(NC(=O)c2c(C)oc3ccc(O)c(CN4CCN(Cc5ccccc5)CC4)c23)cc1 2.66 µM, Cn1c(=O)[nH]c2nnc(-c3ccc(Cl)c(Cl)c3)nc2c1=O 8.41 µM, COC(=O)c1c(-c2c(Cl)cccc2Cl)noc1NC(=O)NN1CCCCC1 2.37 µM, CCNc1nc(NC(C)(C)C)nc(N2CCCC2)n1 2.37 µM, CCO[C@@H]1OC(C(=O)N2CCN(Cc3ccc4c(c3)OCO4)CC2)=C[C@H](c2cn(C(C)=O)c3ccccc23)[C@H]1CCCO 9.44 µM, CCOc1ccccc1CN1CCCN(Cc2ccncc2)C(c2ccccc2)CC(=O)NCC1 (centres undefined) 6.68 µM, CCOc1ccc2nc(C)cc(Nc3ccc4c(c3)OCCO4)c2c1 6.68 µM, COc1ccc(N2CCN(C(=O)CSc3nc(-c4ccc(C(C)C)cc4)no3)CC2)cc1 0.531 µM, Cc1oc2c(CN3CCCCC3)c(O)ccc2c(=O)c1-c1ccc(Cl)cc1 5.31 µM, CCOC(=O)c1ccc(Nc2nnc(C(C)(C)C)c(=O)[nH]2)cc1 13.3 µM, COc1cccc(NC(=O)c2sc3nc(C)c(C(=O)Nc4ccc(C)cc4C)c(-c4cccs4)c3c2N)c1 5.96 µM, CC(C)(C)Nc1nc(NC(C)(C)C)nc(-n2ccnc2)n1 4.73 µM, Cc1cc(N2CCC(N(C)C3CCCC3)CC2)nc2cc(O)ccc12 5.96 µM, c1ccc2sc(Sc3ncnc4sccc34)nc2c1 0.944 µM, Cc1ncc(CN2CCC(C(=O)Nc3ccc(-n4cccn4)cc3)CC2)s1 4.73 µM, COc1ccc(-c2oc3ccccc3c2C#Cc2cncn2C)cc1 1.06 µM, Oc1cc(Nc2ccc(N3CCCCC3)cc2)cc2cccnc12 0.842 µM, Cn1c(=S)[nH]c2sc3c(c2c1=O)CCC(C(C)(C)C)C3 (centres undefined) 5.31 µM, Cc1ccc(C(=O)N2CCC(c3c[nH]c4ccccc34)(c3c[nH]c4ccccc34)CC2)cc1 8.41 µM, COc1cc(C(=O)NC2CCN(c3cc(-c4ccccc4)[nH]n3)CC2)cc(OC)c1OC 5.96 µM, CCCCNc1nc2sc3c(c2c(=O)n1-c1cccc(Cl)c1)CCN(C)C3 9.44 µM, COc1cccc(-c2nc(-c3c(C)noc3C)cc3c2cc(C)n3CCN(C)C)c1 17.2 µM, COc1ccc2c(CNCc3ccccc3OC)c(C(=O)O)n(Cc3ccc(F)cc3Cl)c2c1 15 µM, CCC(C)NC(=O)c1ccccc1NC(=O)C1COc2ccccc2O1 (centres undefined) 10.6 µM, CC(NC(=O)Cn1c(-c2cccs2)cc2cc(F)ccc21)c1ccccc1 (centres undefined) 2.66 µM, COc1ccc(CCN(C)C(=S)Nc2cccc(C)c2)cc1OC 2.11 µM, O=C(/C(=C/c1ccc(Cl)cc1)c1nc2ccccc2[nH]1)c1cccs1 2.11 µM, Cc1cccc(N(C)c2nc3ccccc3c3nnc(C)n23)c1 1.06 µM, Cc1ccc(NC(=O)c2c(C)oc3ccc(O)c(CN(C)Cc4ccccc4)c23)c(C)c1 5.96 µM, CC(C)(C)CC(C)(C)c1ccc(O)c(CN2CCN(CCC#N)CC2)c1 0.842 µM, Cc1nc2ccc(NC(=O)c3cc(S(=O)(=O)N(C)c4ccccc4)ccc3Cl)cc2s1 0.842 µM, CC1Cn2c(nnc2-c2cc3ccccc3cc2O)S1 (centres undefined) 4.73 µM, O=c1c2c([nH]c3ccc(Br)cc13)CCCC2 6.68 µM, COc1ccc(C)cc1-n1c(-c2ccc(Cl)cc2)cc2c1CC(C)(C)CC2=O 2.99 µM, CCn1cc(C(=O)NCCCN2CCCC(C)C2)c(=O)c2cc(S(=O)(=O)N(C)C3CCCCC3)ccc21 (centres undefined) 8.41 µM, CCN(Cc1ccccc1)C(=O)CCC[C@@H]1[C@H]2CCCN3CCC[C@@H](CN1C(=O)c1ccccc1)[C@@H]23 13.3 µM

Potency, inactive:
CC(C)Cc1nc2nccc(-c3cccs3)n2n1, Cc1ccsc1C(=O)Nc1cccc(-c2nnc3n2CCCC3)c1, COc1nc(N=C(N)N)nc2c(C)cccc12, O=C(N[C@H]1CCOC[C@H]1C1CCOCC1)c1ccccc1-c1ccccc1, Cc1ccc(-c2nn(-c3ccccc3)cc2CSC(=N)N)cc1, COc1ccc(S(=O)(=O)N2CCN(C(=O)c3cc(-c4ccccc4OC)n[nH]3)CC2)cc1, CS(=O)(=O)N1CCC(OC2CCN(C(=O)Nc3cc(F)ccc3F)CC2)CC1, CCOC(=O)N1CCc2c(sc3nc4n(c(=O)c23)N=C(c2ccc(OC)cc2)CS4)C1, O=C(Nc1cccnc1)c1ccc(Cl)c(S(=O)(=O)N2CCc3ccccc32)c1, CCc1noc(-c2cn(C3CCN(C(=O)Cc4cccc(OC)c4)CC3)nn2)n1, CCOC(=O)N1CCN(c2nc3ccccn3c(=O)c2C=O)CC1, COc1cccc(-c2cc3c(=O)n(CCNC(=O)COc4ccc(F)cc4)ccn3n2)c1, COc1ccccc1Cn1cc(C(=O)c2ccc(C)cc2)c(=O)c2cc(C)ccc21, COC(=O)c1ccc(CN2C(=O)[C@@H]3C[C@@H](O)CN3C3(CN(Cc4ccc(F)cc4)C3)C2=O)cc1, Cc1ccc(C(=O)N2[C@@H]3CC[C@H]2CC(NC(=O)c2ccncc2)C3)cc1F (some centres undefined), O=C(C1CC1)N1CCC(c2nc(C3CCOCC3)no2)CC1, CC(=O)N1CCCC(c2nn(C)c(=O)n2C2CCCC2)C1 (centres undefined), O=C(O)c1ccc(C2SCC(=O)N2Cc2ccco2)cc1 (centres undefined), Cc1ccc(OCc2nc(C3CN(C(=O)c4ccc5nc[nH]c5c4)C3)no2)cc1, Cn1nc(-c2nncn2CC2CC2)c2c1CCN(C(=O)c1[nH]nc3c1COc1ccccc1-3)C2, Cc1nnc([C@@H]2CC(F)(F)CN2C(=O)c2ccoc2C)o1, COc1ccc(-c2noc(-c3cccn3CC(=O)NC(C)C)n2)cc1F, CCOc1ccc(N2C(N)=NC(N)=NC2(C)C)cc1, Cc1ccccc1C(=O)N1CCC(c2nc3ccccc3s2)CC1, Cn1cc(-c2ccccc2Oc2ccccc2)c2nc(CN3CCOCC3)cn2c1=O, S=c1[nH]cc(-c2ccc(Cl)cc2)n1-c1ccccc1, C=CCc1c(C)[nH]c2ccc(C)cc2c1=O, O=C(CCSc1nc(-c2ccco2)cc(C(F)(F)F)n1)Nc1cccc(O)c1, O=C(c1ccc2[nH]ncc2c1)N1CCOCC12CCN(CCCc1ccccc1)CC2, CCc1ccc(OCC(=O)Nc2ccc(-c3nc4ncccc4o3)cc2)cc1, COc1ccc(C(=O)N[C@@H]2CCC[C@@H]2C(=O)NCc2ccc(C)o2)cn1, Cn1cc(-c2cccc(CO)c2)c2nc(COc3ccc(Cl)cc3)cn2c1=O, CCOc1c(OC)cccc1-c1nc2ccc(-c3ccc(OC)c(OC)c3OC)cc2o1, COCC(=O)NC1CCC12CCN(C(=O)c1ccc(C)nc1)CC2 (centres undefined), CCn1nc(C)cc1C(=O)N1Cc2cnn(Cc3ccc(F)cc3)c2C1, NS(=O)(=O)c1ccc(NC(=O)CN2C(=O)COc3ccc(Cl)cc32)cc1, CN(Cc1ccccc1F)C1CCc2ccccc21 (centres undefined), CCCNC(=O)Nc1ccc(OC2CCN(C(=O)CC)C2)nc1 (centres undefined), CCn1ccc2sc(C)c(C(=O)N3CCN(c4ccc(F)cc4)CC3)c2c1=O, CCN(CC)CCNC(=O)c1ccc(NC(=O)c2cc(-c3ccncc3)nc3ccccc23)cc1, O=C1NCCCCCCN(Cc2ccncc2)[C@@H]2CN(C(=O)NC3CCCCC3)CC[C@@H]12, C=CCO[C@@H]1CCN2C(=O)c3cc(-c4cc(Cl)ccc4OC)ccc3NC(=O)[C@H]12, CC(=O)Nc1ccc(NC(=O)Cn2ccn3nc4c(c3c2=O)CCCCC4)cc1, CCn1c(SCC(=O)NNC(=O)Cc2ccccc2)nnc1-c1ccncc1, COc1ccc(C(=O)N2CCC3(CC2)CC(O)CCO3)c(OC)c1 (centres undefined), Cc1nn(C)cc1CN1CCC(O)(c2ccccc2)[C@H](N2CCCC2)C1 (some centres undefined), COc1ccc(CC(=O)N[C@@H]2CN(c3ccccn3)C[C@H]2CN(C)C)cc1
